# This is part of a sample that, as a whole, favours compounds with a hit. Of some 83,000 tested, about 20% had one in any assay.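 Compound tested at a single concentration for 48 hours in 96-well plates; a percent growth value below 10 was scored as active.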 Unmarked numbers belong to inactive results. Calls of active or inactive are those of the source.
# Assays:
# Assay in all cases: NCI-60 one-dose screen, 48 h (100 = growth as untreated, 0 = no growth, -100 = all killed)
# Conditions in all cases: 10 µM unless noted
# NCI-H23 lung = system: NCI-H23 lung
# NCI-H226 lung = system: NCI-H226 lung
# NCI-H322M lung = system: NCI-H322M lung
# HOP-62 NSCLC = system: HOP-62 NSCLC
# NCI-H460 lung = system: NCI-H460 lung
# HOP-92 NSCLC = system: HOP-92 NSCLC
# NCI-H522 lung = system: NCI-H522 lung
# A549/ATCC NSCLC = system: A549/ATCC NSCLC
# COLO 205 colon = system: COLO 205 colon
# DU-145 prostate = system: DU-145 prostate
# K-562 leukemia = system: K-562 leukemia
# MALME-3M melanoma = system: MALME-3M melanoma
# MDA-MB-231 breast = system: MDA-MB-231 breast
# SF-268 CNS = system: SF-268 CNS
# SF-295 CNS = system: SF-295 CNS
# SF-539 CNS = system: SF-539 CNS
# UACC-257 melanoma = system: UACC-257 melanoma
# M14 melanoma = system: M14 melanoma
# 786-0 renal = system: 786-0 renal
# RXF 393 renal = system: RXF 393 renal
SMILES,growth (NCI-H23 lung),growth (NCI-H226 lung),growth (NCI-H322M lung),growth (HOP-62 NSCLC),growth (NCI-H460 lung),growth (HOP-92 NSCLC),growth (NCI-H522 lung),growth (A549/ATCC NSCLC),growth (COLO 205 colon),growth (DU-145 prostate),growth (K-562 leukemia),growth (MALME-3M melanoma),growth (MDA-MB-231 breast),growth (SF-268 CNS),growth (SF-295 CNS),growth (SF-539 CNS),growth (UACC-257 melanoma),growth (M14 melanoma),growth (786-0 renal),growth (RXF 393 renal)
CC1(C)N=C(N)N=C(N)N1c1ccc(OCC(=O)Nc2ccccc2)c(Cl)c1,24%,99.7%,40.2%,-3.64% (active),15.3%,13.4%,-7.05% (active),11.2%,82.9%,39.1%,18.5%,55.1%,68.9%,28%,23.5%,23.8%,-3.5% (active),25.7%,,
COc1ccc(-c2cnc(-c3ccc(F)cc3)[nH]2)cc1,88.2%,85.4%,213%,46.5%,103%,82.5%,85.9%,-55.7% (active),111%,113%,57.1%,288%,100%,92.6%,96.6%,105%,-25.1% (active),-17.3% (active),,
CCOc1ccccc1C(=O)N1CCN(c2cc(Cl)cc(Cl)c2)CC1,24.3%,65.6%,35%,27.1%,5.68% (active),18.2%,,19.3%,-65.9% (active),8.76% (active),,45.3%,6.62% (active),30%,17.9%,-4.39% (active),51.1%,-23.3% (active),14.5%,40.9%
COc1ccc(-c2nn(-c3ccc(NC(=O)Nc4cc(C(F)(F)F)cc(C(F)(F)F)c4)cc3)cc2-c2ccncc2)cc1Cl,8.51% (active),0.753% (active),30.9%,19.5%,-2.26% (active),-21.6% (active),,14.6%,-33.4% (active),30.4%,17.2%,11.4%,8.03% (active),21.8%,4% (active),24.6%,13.6%,20.6%,1.94% (active),-26.2% (active)
ClC1c2ccccc2CCc2ccccc21,89.2%,96.7%,94.1%,90%,114%,82.7%,,93.4%,96.5%,120%,109%,90.6%,104%,99.3%,106%,95%,88.8%,99.2%,93.5%,111%
O=C(Nc1ccc(-n2cc(-c3ccncc3)c(-c3ccc(O)c(Cl)c3)n2)cc1)Nc1cc(C(F)(F)F)cc(C(F)(F)F)c1,47.5%,87.8%,51.5%,71.5%,49.3%,2.56% (active),,53.6%,28.6%,80.6%,57.6%,92.1%,78.3%,70.8%,19.6%,62.4%,90.3%,55.6%,50.5%,27%
O=C(Nc1ccc(-n2ccc3c(NC(=O)c4ccccc4)nccc32)cc1)Nc1cccc(C(F)(F)F)c1,38.7%,44.7%,63.2%,84.5%,34.3%,32.3%,,7.66% (active),64.7%,31.8%,21.2%,73.4%,63.7%,51.8%,37.1%,44.8%,68.8%,43.7%,88.1%,10.3%
O=S(=O)(CCN1CCOCC1)Nc1cc(-c2ccc3ncnc(Nc4ccc(F)c(Cl)c4)c3c2)cnc1Cl,28%,26.9%,0.347% (active),-0.609% (active),14.8%,-20.8% (active),,10.3%,-6.12% (active),15.6%,42.3%,-23.1% (active),-1.28% (active),16.8%,2.93% (active),-34.5% (active),-3.1% (active),14.5%,8.06% (active),-19% (active)
O=[N+]([O-])c1cccc2cc(S(=O)(=O)O)ccc12,105%,103%,107%,98.8%,110%,85%,,74.2%,105%,105%,80.7%,102%,105%,104%,104%,99.4%,91.9%,107%,100%,122%
Nc1ncnc2c1c(C(F)(F)F)cn2[C@@H]1O[C@H](CO)[C@@H](O)[C@H]1O,2.27% (active),-13.8% (active),19.5%,-4.3% (active),7.65% (active),-12.8% (active),,10.5%,-42.1% (active),17.9%,5.69% (active),-16.9% (active),15.7%,7.4% (active),7.79% (active),-31.7% (active),-5.51% (active),2.76% (active),13.5%,-45.2% (active)
COc1ccc2c(c1)/C(=C/c1c(-c3cc(OC)c(OC)c(OC)c3Br)nc3sccn13)C(=O)N2,101%,86.1%,88.9%,59.2%,111%,60.8%,,101%,117%,114%,76%,62.1%,81.4%,116%,105%,95.3%,110%,115%,93.4%,118%
C=C1C(=O)O[C@H]2[C@H]1CC/C(COC(=O)c1cc(OC)c(OC)c(OC)c1)=C\CC[C@@]1(C)O[C@@H]21,8.29% (active),-12.1% (active),52.9%,22%,16.1%,-59.5% (active),,24.7%,-73.4% (active),-23.8% (active),,-57.7% (active),-39% (active),16.5%,51%,-48.3% (active),-41.3% (active),-36.7% (active),-90.9% (active),-87.8% (active)
c1cncc(-c2nc3ccccc3[nH]2)c1,84.4%,92.7%,101%,83.2%,105%,103%,,93.9%,89.1%,112%,102%,109%,83.4%,105%,118%,97.8%,27.7%,99.7%,107%,94.6%
COc1cc(-c2nc(N)n(CC(=O)Nc3ccc(/C(C)=N\O)cc3)n2)cc(OC)c1OC,95.8%,94.8%,94.2%,94.5%,106%,88.2%,,74.2%,104%,108%,96.1%,96.7%,103%,93.5%,101%,97.1%,63.7%,101%,104%,105%
c1ccc2nc(Cn3cc[n+](Cc4ccc5ccccc5n4)c3)ccc2c1,48.7%,70.8%,95.3%,82.5%,77.7%,34.3%,,77.5%,25.6%,88.7%,41.1%,50.2%,77.9%,67.1%,91.5%,58.8%,21.9%,69%,101%,86.6%
c1ccc(CNCCN(CCNCc2ccccn2)Cc2ccc3ccccc3c2)nc1,21.5%,-17.9% (active),12.2%,-17.4% (active),-7.2% (active),-7.66% (active),,-14.5% (active),-5.97% (active),13.7%,-0.99% (active),24.6%,4.02% (active),19%,-35.6% (active),-34.8% (active),31.7%,-49.4% (active),-46.4% (active),45.1%

# — PubChem BioAssay (NCI)
